High-throughput results from PubChem BioAssay.
D1 PAM: Potentiators of Human D1 Dopamine Receptor: qHTS; actives 0.036% (n = 360,000); AID 504651, 2011; potentiation, % at 10 µM; HEK293 TREx D1 cells, calcium flux, dopamine EC20 potentiation; in the data active = potentiation above about 30%; also: 0% is about no effect
Target sequence (P21728 whole entry, looked up): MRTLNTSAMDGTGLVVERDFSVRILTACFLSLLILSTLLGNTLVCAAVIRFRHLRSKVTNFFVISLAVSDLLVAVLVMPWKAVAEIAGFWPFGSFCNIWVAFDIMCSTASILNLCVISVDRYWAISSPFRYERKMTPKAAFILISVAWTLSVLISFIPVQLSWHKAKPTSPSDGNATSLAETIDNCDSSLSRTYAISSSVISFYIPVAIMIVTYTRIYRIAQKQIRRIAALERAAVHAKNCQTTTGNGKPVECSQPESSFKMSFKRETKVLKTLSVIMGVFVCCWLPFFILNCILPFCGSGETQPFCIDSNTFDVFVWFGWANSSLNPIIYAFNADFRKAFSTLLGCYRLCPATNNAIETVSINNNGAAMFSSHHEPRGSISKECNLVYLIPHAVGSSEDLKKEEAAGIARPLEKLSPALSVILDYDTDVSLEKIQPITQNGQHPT
TRHR PAM: qHTS for Small Molecule Agonists and Allosteric Enhancers of Human TRH Receptor: Primary Screen for Enhancers; TRHR cells, fluo-8 calcium fluorescence, EC20 TRH enhancement; Thyrotropin-releasing hormone receptor (Homo sapiens), P34981; enhancement, % at 2 µM; actives 0.66% (n = 360,000); in the data active = enhancement above about 30%; also: 0% is about no effect
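TRHR-expressing cells loaded with fluo-8 calcium dye were read kinetically (ex 480/em 530) during compound addition, then stimulated with an EC20 of TRH (10 nM final). Enhancement of the Gq-mediated intracellular calcium response was scored.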
D1 antagonist: Antagonist of Human D 1 Dopamine Receptor: qHTS. D(1A) dopamine receptor (Homo sapiens), P21728. HEK293 TREx D1 cells, calcium flux, dopamine EC80; hits give low values. activity change, negative = inhibition, % at 10 µM. actives 3.2% (n = 360,000); in the data active = activity change below about -30%; also: % is scaled to controls: 0 for no effect and ±100 for the full control effect
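HEK293 T-REx cells expressing inducible, force-coupled D1 receptor; no-wash Ca dye, 30–90 min RT. Cmpd → 180 s read at 1 Hz → EC80 DA → 180 s read.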
D1 ag: Allosteric Agonists of the Human D1 Dopamine Receptor: qHTS. HEK293 T-REx D1 cells, calcium flux, agonist mode. activation, % at 2 µM. actives 1% (n = 360,000); also: 0% is about no effect
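Inducible HEK293 T-REx D1 cells, force-coupled to calcium signalling, were plated at 4000 cells/well with tetracycline and held overnight at 30 C. After no-wash calcium dye loading, compound-evoked calcium rise over 180 s flagged agonists.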
TRHR ag: qHTS for Small Molecule Agonists and Allosteric Enhancers of Human TRH Receptor: Primary Screen for Agonists. Thyrotropin-releasing hormone receptor (Homo sapiens), P34981. actives 0.18% (n = 360,000). activation, % at 2 µM. TRHR cells, calcium flux fluo-8, FDSS agonist mode; also: 0% is about no effect
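TRHR-expressing cells loaded with fluo-8 calcium dye; 23 nL library compound pin-transferred, kinetic FDSS fluorescence (Ex 480/Em 530) recorded about 180 s for agonist-induced calcium release, before a 10 nM TRH EC20 addition for potentiator mode.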
An asterisk follows results filed as active; ! = repeats disagree. An excerpt weighted towards active compounds, which were near 4.6% of everything screened. Rule as the data show it, unless noted: active = activation above about 30%; inactive = the rest.

How did CC(O)CNCCNCc1c(OCc2ccccc2)ccc2ccccc12 (stereo not given) do in these assays?
D1 PAM: -4.1; TRHR PAM: 13.1; D1 antagonist: 3.2; D1 ag: 121.6*; TRHR ag: -1.2

Results for O=C(Oc1ccc2c(=O)c(Oc3ccc4ccccc4c3)coc2c1)c1cccnc1 ?
D1 PAM: -9.1; TRHR PAM: 7.2; D1 antagonist: -36.7*; D1 ag: 11.4; TRHR ag: 0.0

How did Cc1cc(C)cc(C(=O)NCCc2csc(-c3ccc(C(F)(F)F)cc3)n2)c1 do in these assays?
D1 PAM: 5.6; TRHR PAM: -1.6; D1 antagonist: 6.7; D1 ag: 5.6; TRHR ag: 1.2

Results for CN(C)c1ccc(CNC(=O)c2cc3cc(S(=O)(=O)N4CCCCC4)ccc3n2C)cc1 ?
D1 PAM: -0.1; TRHR PAM: 0.9; D1 antagonist: -12.5; D1 ag: 3.6; TRHR ag: 0.0

What do the screens show for `COc1ccc(C=O)cc1COc1ccccc1F`?
D1 PAM: 0.5; TRHR PAM: -0.4; D1 antagonist: -6.6; D1 ag: -1.1; TRHR ag: -0.4

Results for O=C(NCCO)c1cccc2c1-c1ccccc1C2=O ?
D1 PAM: -1.1; TRHR PAM: -1.2; D1 antagonist: -3.5; D1 ag: 1.9; TRHR ag: 0.3

How did COc1ccc(C(=O)c2sc(Nc3ccccc3)nc2N)cc1OC do in these assays?
D1 PAM: -2.4; TRHR PAM: 32.7*; D1 antagonist: 5.7; D1 ag: 1.3; TRHR ag: 0.4

What do the screens show for `Cc1c(C(=N)C(C#N)C#N)c(=N)oc2c1ccc1ccccc12`?
D1 PAM: 4.6; TRHR PAM: 2.9; D1 antagonist: -41.0*; D1 ag: 1.9; TRHR ag: 0.2

What do the screens show for `O=C(/C=C/c1ccc([N+](=O)[O-])cc1)NCCN1C(=O)S/C(=C\c2ccc(F)cc2)C1=O`?
D1 PAM: -3.9; TRHR PAM: 3.4; D1 antagonist: -31.0*; D1 ag: 1.1; TRHR ag: 0.0

Results for COc1ccccc1CNS(=O)(=O)c1cc2c3c(c1)CCN3C(=O)CC2 ?
D1 PAM: -6.2; TRHR PAM: 30.2*!; D1 antagonist: -11.3; D1 ag: 10.5; TRHR ag: 0.1

What do the screens show for `CC12CC(O)C3c4ccc(O)cc4CCC3C1CCC2=O` (stereo not given)?
D1 PAM: -2.4; TRHR PAM: 0.9; D1 antagonist: 1.9; D1 ag: 3.5; TRHR ag: 1.2

What do the screens show for `Cc1ccc(NC(=O)/C=C\C(=O)NCC(=O)O)cc1`?
D1 PAM: -1.9; TRHR PAM: 1.0; D1 antagonist: -1.1; D1 ag: 0.0; TRHR ag: -0.3

How did Fc1cccc(CCN2CCN=C2Nc2ccccc2)c1 do in these assays?
D1 PAM: -4.5; TRHR PAM: -2.3; D1 antagonist: -18.2; D1 ag: 20.0; TRHR ag: 8.7

Results for N=c1oc2ccc(Br)cc2cc1C(=O)NCc1ccccc1 ?
D1 PAM: 4.7; TRHR PAM: -1.5; D1 antagonist: -5.1; D1 ag: 8.7; TRHR ag: 0.7

What do the screens show for `Cc1cccc(C)c1NC(=O)/C(C#N)=C/c1ccsc1`?
D1 PAM: 5.3; TRHR PAM: -2.3; D1 antagonist: -34.5*; D1 ag: 2.6; TRHR ag: 0.4

Results for COc1cc(CNC2CCCC2)c(Br)cc1OC1CCCC1 ?
D1 PAM: -11.6; TRHR PAM: -2.8; D1 antagonist: -30.2*; D1 ag: 19.7; TRHR ag: 0.4

What do the screens show for `COc1ccc(S(=O)(=O)N2CCCC(C(=O)NCCC(C)C)C2)cc1` (stereo not given)?
D1 PAM: -8.2; TRHR PAM: 3.0; D1 antagonist: -30.3*; D1 ag: 5.0; TRHR ag: -0.7

How did O=C(O)CCc1ccc(-c2ccc(F)cc2)n1NC(=O)c1ccco1 do in these assays?
D1 PAM: -4.0; TRHR PAM: 5.3; D1 antagonist: -88.1*; D1 ag: 1.1; TRHR ag: 0.9

What do the screens show for `CCN1CCN(c2c(/C=C3\SC(=S)N(Cc4ccco4)C3=O)c(C)c(C#N)c(=O)n2C)CC1`?
D1 PAM: -5.5; TRHR PAM: 32.2*; D1 antagonist: -4.2; D1 ag: 234.9*; TRHR ag: -0.6

What do the screens show for `CCOc1ccccc1CN1CCN(C/C=C/c2ccc(OC)cc2)CC1CCO` (stereo not given)?
D1 PAM: -5.7; TRHR PAM: -5.7; D1 antagonist: -26.2; D1 ag: 11.9; TRHR ag: 2.5

What do the screens show for `C[n+]1ccc(/C=C/c2c[nH]c3ccc(F)cc23)cc1`?
D1 PAM: -6.0; TRHR PAM: 9.4; D1 antagonist: -4.4; D1 ag: 56.1*; TRHR ag: -0.5

Results for N#Cc1cccc(NC(=O)c2ccc3c(c2)N(Cc2cccc(Cl)c2)C(=O)c2ccccc2S3(=O)=O)c1 ?
D1 PAM: -3.5; TRHR PAM: 31.0*; D1 antagonist: -7.1; D1 ag: 7.0; TRHR ag: 2.2

How did COc1ccc(CCNC(=O)CSc2nnnn2-c2ccccc2OC)cc1OC do in these assays?
D1 PAM: -7.3; TRHR PAM: 0.1; D1 antagonist: -52.1*; D1 ag: 14.0; TRHR ag: 0.0

Results for CCc1ccc(CNC(=O)C2CCCN(S(=O)(=O)N3CC(C)CC(C)C3)C2)cc1 (stereo not given) ?
D1 PAM: -3.4; TRHR PAM: 6.7; D1 antagonist: -11.8; D1 ag: -1.7; TRHR ag: -0.1

What do the screens show for `CCN(Cc1ccncc1)C(=O)Cc1cccs1`?
D1 PAM: -3.8; TRHR PAM: 0.3; D1 antagonist: -5.8; D1 ag: 4.1; TRHR ag: 0.9

Results for Cc1nc2ccc(NS(=O)(=O)c3ccc4c(c3)OCCO4)cc2s1 ?
D1 PAM: -2.5; TRHR PAM: -3.0; D1 antagonist: -31.4*; D1 ag: 25.1; TRHR ag: 0.9

How did COC(=O)c1sccc1NC(=O)c1ccccc1F do in these assays?
D1 PAM: -1.2; TRHR PAM: -1.8; D1 antagonist: 4.7; D1 ag: 0.0; TRHR ag: 0.1

What do the screens show for `CCS(=O)(=O)N1CCN(c2ccc([N+](=O)[O-])c(NC(C)c3ccccc3)c2)CC1` (stereo not given)?
D1 PAM: -0.6; TRHR PAM: 1.4; D1 antagonist: 1.6; D1 ag: -1.8; TRHR ag: -0.3
